The nature of test [1]: Human pregnane X receptor (PXR) small molecule agonists, qHTS cell viability counter screen (AID 1346977). Also: nearly all actives have a fitted effect of over 50% in size. The gist of the method:
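PXR-Luc HepG2, 2,000 cells/well, 5% charcoal-stripped FBS; 5hr settle; cpd 24hr, 37C/5% CO2; CellTiter-Fluor at 23hr, read 1hr later (fluorescence).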
In general terms: In qHTS, concentration-response curves come from the screen itself.

Test [2] is described as follows: Caspase-3/7 induction in HepG2 cells by small molecules, qHTS assay (AID 1346978). Also: nearly all actives have a fitted effect of over 15% in size. In outline:
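Caspase-3/7 induction was measured by Caspase-Glo 3/7 luminescence (30 min, room temperature) after a 17 hr compound exposure of wild-type HepG2 cells seeded at 2,000 per well and pre-incubated 5 hr.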

A short description of test [3]: Caspase-3/7 induction in CHO-K1 cells by small molecules, qHTS cell viability counter screen (AID 1346979). Also: nearly all actives have a fitted effect of over 35% in size. The gist of the method:
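Cells (CHO-K1, wild type) are plated at 1,500 per well and incubated 5hr. Test compounds in DMSO are then pinned in, followed by 16hr at 37C and 5% CO2. Viability is read by CellTiter-Fluor fluorescence after 1hr.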

Test [4] in a line: Caspase-3/7 induction in HepG2 cells by small molecules, qHTS cell viability counter screen (AID 1346981). Also: series mostly up to about 92 µM; nearly all actives have a fitted effect of over 30% in size. The gist of the method:
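Steps: seed 2,000 HepG2 cells per well; incubate 5 hr at 37 C; pin-add compounds in DMSO; incubate 16 hr; add CellTiter-Fluor; after 1 hr at 37 C and 5% CO2, read fluorescence.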

Test [5] addresses Cytochrome P450 2D6 (Homo sapiens) (UniProt P10635). The test is described as follows: Cytochrome P450 Family 2 Subfamily D Member 6 (CYP2D6) small molecule antagonists: luciferase reporter qHTS assay (AID 1671196). Also: series mostly up to about 120 µM; nearly all actives have a fitted effect of over 50% in size. The gist of the method:
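P450-Glo format: CYP2D6 converts a proluciferin substrate to luciferin in an NADPH-driven reaction lasting 1 h at room temperature. Light output, proportional to CYP2D6 activity, reflects interference by test chemicals.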

The target of test [6] is Cytochrome P450 2C19 (Homo sapiens) (UniProt P33261). The test is described as follows: Cytochrome P450 Family 2 Subfamily C Member 19 (CYP2C19) small molecule antagonists: luciferase reporter qHTS assay (AID 1671197). Also: nearly all actives have a fitted effect of over 65% in size. Also: potency is read from the fitted curve at half-maximal effect. In outline: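 CYP2C19 P450-Glo, 1536-well qHTS. Cpd + enzyme/proluciferin substrate 10 min RT; + NADPH regen, 37C 1 h; stop with luciferin detection reagent, 20 min RT, luminescence (RLU). Pos ctrl ketoconazole.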
For orientation: In a reporter assay the amount or activity of a reporter protein is the signal.

Test [7] has as its target Cytochrome P450 2C9 (Homo sapiens) (UniProt P11712). The test is described as follows: Cytochrome P450 Family 2 Subfamily C Member 9 (CYP2C9) small molecule antagonists: luciferase reporter qHTS assay (AID 1671198). Also: nearly all actives have a fitted effect of over 50% in size. Also: potency is read from the fitted curve at half-maximal effect. The gist of the method:
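Enzyme-substrate mix preincubated with compound 10 min at room temperature; reaction started with NADPH regeneration solution, 1 h 37C. Luminescent luciferin product read after 20 min detection reagent.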

In test [8] the target is Cytochrome P450 1A2 (Homo sapiens) (UniProt P05177). Put plainly: Cytochrome P450 Family 1 Subfamily A Member 2 (CYP1A2) small molecule antagonists: luciferase reporter qHTS assay (AID 1671199). Also: nearly all actives have a fitted effect of over 50% in size. Also: potency is read from the fitted curve at half-maximal effect. In outline: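 Inhibition of CYP1A2 conversion of proluciferin to luciferin, detected by luminescence. Reaction run 1 h at room temperature with NADPH regeneration after brief compound preincubation.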

Test [9] has as its target Voltage-gated inwardly rectifying potassium channel KCNH2 (Homo sapiens) (UniProt Q12809). Put plainly: Human Ether-a-go-go-Related Gene (hERG) channel small molecule antagonists: fluorescence cell-based qHTS assay (AID 1671200). Also: nearly all actives have a fitted effect of over 50% in size. Also: potency is read from the fitted curve at half-maximal effect. The gist of the method: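 Channel function was assessed by thallium flux. Cells seeded the previous day and kept at 37 C took up FluxOR II dye over 1 h in the dark at room temperature, then sat another 10 min before stimulation.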
Background: Block of hERG is tested as a sign of cardiac risk.

For test [10], the target named is Cytochrome P450 3A4 (Homo sapiens) (UniProt P08684). Put plainly: Cytochrome P450 Family 3 Subfamily A Member 4 (CYP3A4) small molecule antagonists: luciferase reporter qHTS assay (AID 1671201). Also: nearly all actives have a fitted effect of over 50% in size. Also: potency is read from the fitted curve at half-maximal effect. The gist of the method:
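Compounds in DMSO were pin-transferred onto CYP3A4 enzyme-substrate mix and held 10 min at room temperature. NADPH regenerating solution started the reaction for 1 h; luciferin detection reagent stopped it, and luminescence was read after 20 min.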

The nature of test [11]: Caspase-3/7 induction in CHO-K1 cells by small molecules, qHTS assay (AID 1346980). Also: nearly all actives have a fitted effect of over 15% in size. The gist of the method: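 Luminescent Caspase-Glo 3/7 read (30min, room temperature) quantified apoptosis induction. Cells were wild-type CHO-K1, treated with compound for 17hr at 37 C and 5% CO2.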
For test [12], the target named is Nuclear receptor subfamily 1 group I member 2 (Homo sapiens) (UniProt O75469). The test is described as follows: Human pregnane X receptor (PXR) small molecule agonists, qHTS assay (AID 1346982). Also: nearly all actives have a fitted effect of over 35% in size. Also: potency is read from the fitted curve at half-maximal effect. The gist of the method: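 Agonist mode qHTS: PXR-Luc HepG2 cells plated 5 hr before DMSO-dissolved compounds were pinned in, cultured 24 hr at 37 C, 5% CO2; ONE-Glo luminescence readout.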

The target of test [13] is Nuclear receptor subfamily 1 group I member 2 (Rattus norvegicus) (UniProt Q9R1A7). The test is described as follows: Rat pregnane X receptor (rPXR) activation by small molecules, qHTS assay (AID 1346983). Also: nearly all actives have a fitted effect of over 20% in size. Also: potency is read from the fitted curve at half-maximal effect. Conditions: rPXR luciferase reporter cells, One-Glo luminescence, 24 h; max activation: active compounds read high. The gist of the method: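 Luminescent readout (One-Glo luciferase, 30 min room temperature) followed 24 hr compound treatment at 37 C of rPXR cells plated 2,000 per well and preincubated 5hr; qHTS format with compounds delivered in DMSO.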

Test [14] addresses Nuclear receptor subfamily 1 group I member 2 (Homo sapiens) (UniProt O75469). Put plainly: CYP3A4 induction through human pregnane X receptor (PXR) by small molecules, qHTS assay (AID 1346984). Also: nearly all actives have a fitted effect of over 40% in size. The gist of the method: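 Steps: seed DPX-2 cells, 5 hr at 37C; pin-transfer compounds; 24 hr at 37C; add Luciferin-IPA (3uM final), 3 hr at 37C; add One-Glo, 30 min RT; read luminescence.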

The target is the same in test [15]. The test is described as follows: Human pregnane X receptor (PXR) activation by small molecules, qHTS assay (AID 1346985). Also: nearly all actives have a fitted effect of over 40% in size. Also: potency is read from the fitted curve at half-maximal effect. In outline:
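DPX-2 cells (HepG2 co-transfected with a PXR response element and a CYP3A4-promoter luciferase construct) were seeded at 2,000 per well, rested 5 hr at 37C, then exposed to DMSO-dissolved compounds for 24 hr. Activation was read as luciferase luminescence.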

Each structure is given as a SMILES string. Unmarked numbers belong to inactive results. Records with an inconclusive call do not appear. Active and inactive are the calls of the source. Calls follow the shape of the dose curve; as a rule, active = well fitted curve in the direction sought with a large enough effect in the repeat runs; inconclusive = weak or mixed curves; inactive = no such curve, though single readings can be large; an effect the other way counts as inactive or inconclusive.
% is scaled to controls: 0 for no effect and ±100 for the full control effect.

Chain of Cytochrome P450 2C19 (Homo sapiens) (P33261 whole entry, looked up): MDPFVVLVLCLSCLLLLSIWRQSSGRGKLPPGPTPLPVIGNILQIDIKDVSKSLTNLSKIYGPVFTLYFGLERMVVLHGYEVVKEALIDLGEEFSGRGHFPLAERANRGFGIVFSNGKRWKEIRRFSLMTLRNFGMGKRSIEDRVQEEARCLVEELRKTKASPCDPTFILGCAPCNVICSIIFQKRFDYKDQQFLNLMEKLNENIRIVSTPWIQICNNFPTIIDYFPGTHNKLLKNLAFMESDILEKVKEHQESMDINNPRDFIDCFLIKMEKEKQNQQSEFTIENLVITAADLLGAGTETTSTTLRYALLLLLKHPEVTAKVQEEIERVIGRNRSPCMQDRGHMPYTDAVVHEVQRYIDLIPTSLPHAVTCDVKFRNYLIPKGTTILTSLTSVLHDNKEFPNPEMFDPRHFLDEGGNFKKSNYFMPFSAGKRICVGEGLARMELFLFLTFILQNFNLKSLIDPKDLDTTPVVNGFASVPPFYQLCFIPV
Chain of Cytochrome P450 3A4 (Homo sapiens) (P08684 whole entry, looked up): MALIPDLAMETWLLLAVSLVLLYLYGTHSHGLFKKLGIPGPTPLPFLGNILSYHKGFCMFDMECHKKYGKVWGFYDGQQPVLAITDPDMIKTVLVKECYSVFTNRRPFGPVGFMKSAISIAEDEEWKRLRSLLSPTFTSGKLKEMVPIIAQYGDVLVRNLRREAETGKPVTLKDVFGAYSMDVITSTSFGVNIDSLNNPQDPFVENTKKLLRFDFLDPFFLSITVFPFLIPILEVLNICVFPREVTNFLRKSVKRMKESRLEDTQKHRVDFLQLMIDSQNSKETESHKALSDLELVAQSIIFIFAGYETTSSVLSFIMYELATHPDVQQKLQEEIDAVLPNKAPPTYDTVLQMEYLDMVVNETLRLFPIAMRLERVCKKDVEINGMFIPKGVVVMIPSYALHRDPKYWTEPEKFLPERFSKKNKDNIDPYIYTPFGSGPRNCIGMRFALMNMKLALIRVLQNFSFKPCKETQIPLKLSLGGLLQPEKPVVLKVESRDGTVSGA
Chain of Voltage-gated inwardly rectifying potassium channel KCNH2 (Homo sapiens) (Q12809 whole entry, looked up): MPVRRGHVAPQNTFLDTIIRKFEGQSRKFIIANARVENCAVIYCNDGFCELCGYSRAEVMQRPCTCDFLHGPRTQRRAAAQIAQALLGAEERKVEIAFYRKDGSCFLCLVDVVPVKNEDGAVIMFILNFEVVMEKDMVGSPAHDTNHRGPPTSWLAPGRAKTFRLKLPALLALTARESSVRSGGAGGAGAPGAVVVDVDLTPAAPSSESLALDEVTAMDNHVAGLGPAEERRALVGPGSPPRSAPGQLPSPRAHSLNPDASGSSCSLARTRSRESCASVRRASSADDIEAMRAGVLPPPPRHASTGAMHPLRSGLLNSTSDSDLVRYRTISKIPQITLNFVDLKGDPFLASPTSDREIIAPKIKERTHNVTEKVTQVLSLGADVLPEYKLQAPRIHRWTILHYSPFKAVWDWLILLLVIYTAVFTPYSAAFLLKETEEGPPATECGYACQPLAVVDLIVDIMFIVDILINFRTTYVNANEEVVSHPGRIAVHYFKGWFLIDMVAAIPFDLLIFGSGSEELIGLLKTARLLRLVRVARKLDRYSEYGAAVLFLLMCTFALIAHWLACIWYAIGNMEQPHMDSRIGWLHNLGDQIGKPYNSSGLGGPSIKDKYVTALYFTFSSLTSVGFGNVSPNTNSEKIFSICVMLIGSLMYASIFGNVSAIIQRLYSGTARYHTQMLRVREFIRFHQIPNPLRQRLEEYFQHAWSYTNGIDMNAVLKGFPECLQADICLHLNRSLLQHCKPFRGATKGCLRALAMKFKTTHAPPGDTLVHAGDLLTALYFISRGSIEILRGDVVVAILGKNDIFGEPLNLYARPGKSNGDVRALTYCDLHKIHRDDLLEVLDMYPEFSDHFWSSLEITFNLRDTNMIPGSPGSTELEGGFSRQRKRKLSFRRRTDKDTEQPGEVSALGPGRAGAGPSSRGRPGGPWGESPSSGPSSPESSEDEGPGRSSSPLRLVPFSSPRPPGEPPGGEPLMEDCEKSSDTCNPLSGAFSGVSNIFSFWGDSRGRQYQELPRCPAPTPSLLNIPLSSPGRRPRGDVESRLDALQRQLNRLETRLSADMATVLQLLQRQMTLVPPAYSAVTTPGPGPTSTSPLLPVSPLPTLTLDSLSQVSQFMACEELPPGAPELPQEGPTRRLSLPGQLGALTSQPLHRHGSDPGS
Chain of Nuclear receptor subfamily 1 group I member 2 (Homo sapiens) (O75469 whole entry, looked up): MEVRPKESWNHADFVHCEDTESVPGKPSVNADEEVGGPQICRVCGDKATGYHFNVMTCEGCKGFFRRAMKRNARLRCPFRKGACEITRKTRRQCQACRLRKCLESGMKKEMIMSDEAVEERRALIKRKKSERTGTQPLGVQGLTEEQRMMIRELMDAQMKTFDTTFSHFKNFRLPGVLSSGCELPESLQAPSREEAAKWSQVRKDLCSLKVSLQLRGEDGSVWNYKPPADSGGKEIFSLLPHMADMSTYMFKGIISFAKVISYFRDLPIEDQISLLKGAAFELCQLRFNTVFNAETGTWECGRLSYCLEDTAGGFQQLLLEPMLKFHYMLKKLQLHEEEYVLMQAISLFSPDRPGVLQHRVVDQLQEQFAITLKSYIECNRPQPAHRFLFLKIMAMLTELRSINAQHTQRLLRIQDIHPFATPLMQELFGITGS
Chain of Nuclear receptor subfamily 1 group I member 2 (Rattus norvegicus) (Q9R1A7 whole entry, looked up): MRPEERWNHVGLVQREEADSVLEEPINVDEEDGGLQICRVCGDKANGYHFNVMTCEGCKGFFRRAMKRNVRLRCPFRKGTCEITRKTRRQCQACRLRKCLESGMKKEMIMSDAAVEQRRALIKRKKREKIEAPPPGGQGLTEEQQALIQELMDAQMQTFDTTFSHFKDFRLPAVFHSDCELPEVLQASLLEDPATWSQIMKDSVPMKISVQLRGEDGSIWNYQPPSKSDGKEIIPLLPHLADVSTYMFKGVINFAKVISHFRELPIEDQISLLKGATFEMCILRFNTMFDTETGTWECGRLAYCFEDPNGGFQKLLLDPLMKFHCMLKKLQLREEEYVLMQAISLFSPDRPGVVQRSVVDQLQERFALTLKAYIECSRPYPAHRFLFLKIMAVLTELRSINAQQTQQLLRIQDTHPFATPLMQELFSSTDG
Chain of Cytochrome P450 2C9 (Homo sapiens) (P11712 whole entry, looked up): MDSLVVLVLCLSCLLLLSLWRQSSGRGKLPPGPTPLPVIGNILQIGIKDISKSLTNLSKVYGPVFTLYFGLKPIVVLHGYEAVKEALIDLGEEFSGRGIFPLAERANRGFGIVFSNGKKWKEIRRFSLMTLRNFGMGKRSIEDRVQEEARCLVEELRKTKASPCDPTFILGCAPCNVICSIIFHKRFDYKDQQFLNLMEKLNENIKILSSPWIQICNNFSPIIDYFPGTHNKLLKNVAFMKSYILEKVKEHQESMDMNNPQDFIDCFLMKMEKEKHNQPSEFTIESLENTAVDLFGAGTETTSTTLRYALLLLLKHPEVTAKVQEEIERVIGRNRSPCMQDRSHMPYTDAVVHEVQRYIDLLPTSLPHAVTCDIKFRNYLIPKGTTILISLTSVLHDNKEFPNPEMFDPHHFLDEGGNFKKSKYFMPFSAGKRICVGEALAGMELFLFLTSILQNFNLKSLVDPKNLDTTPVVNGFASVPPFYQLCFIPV
Chain of Cytochrome P450 1A2 (Homo sapiens) (P05177 whole entry, looked up): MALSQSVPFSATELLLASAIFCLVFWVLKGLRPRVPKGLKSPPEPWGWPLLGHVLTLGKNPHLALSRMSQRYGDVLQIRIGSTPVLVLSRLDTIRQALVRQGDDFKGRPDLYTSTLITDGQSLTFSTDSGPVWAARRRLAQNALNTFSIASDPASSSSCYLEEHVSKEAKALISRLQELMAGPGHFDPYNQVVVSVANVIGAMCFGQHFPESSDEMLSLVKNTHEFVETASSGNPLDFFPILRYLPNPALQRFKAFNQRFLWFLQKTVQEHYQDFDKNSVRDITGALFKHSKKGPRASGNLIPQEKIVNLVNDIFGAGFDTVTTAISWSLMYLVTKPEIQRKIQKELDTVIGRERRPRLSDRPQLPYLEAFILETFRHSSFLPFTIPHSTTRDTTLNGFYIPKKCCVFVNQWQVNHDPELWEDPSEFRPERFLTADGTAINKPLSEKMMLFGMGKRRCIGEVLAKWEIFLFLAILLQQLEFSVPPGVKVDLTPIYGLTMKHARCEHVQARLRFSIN
Chain of Cytochrome P450 2D6 (Homo sapiens) (P10635 whole entry, looked up): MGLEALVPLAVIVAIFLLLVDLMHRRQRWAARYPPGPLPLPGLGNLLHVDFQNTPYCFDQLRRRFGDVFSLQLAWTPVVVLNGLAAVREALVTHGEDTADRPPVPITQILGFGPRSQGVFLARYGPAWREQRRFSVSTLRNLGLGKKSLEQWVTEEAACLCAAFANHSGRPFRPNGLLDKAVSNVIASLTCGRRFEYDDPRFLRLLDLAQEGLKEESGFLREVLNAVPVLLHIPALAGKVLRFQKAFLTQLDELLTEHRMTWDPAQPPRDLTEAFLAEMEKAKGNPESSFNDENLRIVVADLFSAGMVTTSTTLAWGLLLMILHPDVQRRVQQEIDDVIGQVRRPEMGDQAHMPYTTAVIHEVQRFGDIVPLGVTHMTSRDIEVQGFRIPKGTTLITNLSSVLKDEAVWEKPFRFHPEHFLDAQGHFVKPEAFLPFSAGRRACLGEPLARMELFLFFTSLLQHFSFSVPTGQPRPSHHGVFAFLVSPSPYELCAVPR

`CCOC(=O)CC(=O)C(=O)OCC`: the Potency entry in [1], in [2], in test [3], in [4] and in [5] was “inactive” in each case. For the same compound, the Potency is 35.6 µM (active) in [6]; 39.9 µM (active) in [7]; 31.7 µM (active) in test [8]; 49 µM (active) in test [9]; 71 µM (active) in test [10].
As for `CC(=O)[C@H]1CC[C@H]2[C@@H]3C[C@H](C)C4=CC(=O)CC[C@]4(C)[C@H]3[C@@H](O)C[C@]12C`, the Potency result in test [1], in [2], in test [4], in test [14], in test [15] and in test [5] was “inactive” throughout. In addition, the Potency entry in test [8] and in test [9] was “inactive” each time. In addition, in test [11], the outcome was inactive. The figures for the Potency in [12], in test [13] and in [7] were 13.3 µM (active), 2.51 µM (active) and 1.23 µM (active), respectively.
Take `Nc1ccc(Cl)cc1[N+](=O)[O-]`: the Potency result in test [1], in [2], in [6], in [7] and in [9] was “inactive” throughout. The call in test [11] was inactive. Further, the Potency in [12] was 60.5 µM (active); in [8], 9.93 µM (active).
Regarding `CCCCCC=CCC=CCCCCCCCC(=O)OCC`, the Potency result in test [1], in test [2], in [4], in [14] and in [15] was “inactive” throughout. The Potency in [12] was 29.8 µM (active); in test [6], 21.9 µM (active); in [7], 15.5 µM (active); in test [8], 27.5 µM (active). In addition, the max activation in test [13] is -2.8%.
For `Cn1c(=O)c2c(ncn2CC(=O)O)n(C)c1=O`, the Potency result in test [1], in test [2], in test [3], in test [4], in [12] and in [5] was “inactive” throughout. Further, the Potency entry in test [7], in test [8], in test [9] and in [10] was “inactive” in each case.
`CCCCCCCC/C=C\CCCCCCCC(=O)OC`: the Potency entry in test [1], in test [2], in [3], in [4], in [12] and in test [6] was “inactive” in each case. Further, the Potency entry in [7] and in test [10] was “inactive” each time. Further, in test [8], the Potency was 31.8 µM (active).
Regarding `O=C(OCCOCCO)c1ccccc1Nc1cccc(C(F)(F)F)c1`, the Potency result in test [1], in test [2], in test [4] and in [5] was “inactive” in each case. In [13], the max activation is -0.0091%. Further, the Potency in test [7] is 17.4 µM (active); in test [8] it was 12.3 µM (active).
Regarding `Nc1nc(Cl)nc2c1ncn2[C@@H]1O[C@H](CO)[C@@H](O)[C@@H]1F`, the Potency entry in [1], in test [2], in test [4], in [6], in test [7] and in [8] was “inactive” throughout. The Potency entry in test [9] and in test [10] was “inactive” in each case. Besides, the compound was called inactive in test [11]. Moreover, the Potency is 0.531 µM (active) in [12] and 1 µM (active) in test [15]. Moreover, the max activation in test [13] is -7.37%.
Take `C=CCNc1nc(NCC=C)nc(N2CCN(C(c3ccc(F)cc3)c3ccc(F)cc3)CC2)n1`: the Potency entry in [1], in [2], in test [4], in test [6] and in test [8] was “inactive” throughout. Further, the compound was called inactive in test [11]. Moreover, in test [12], the Potency is 13.3 µM (active).
With `CCCCCCCCCCCCCCC[C@H](O)[C@@H](N)CO`, the Potency result in test [1], in test [3], in [4], in [12], in [14] and in [15] was “inactive” each time. For the same compound, the Potency entry in test [6], in [7], in test [8], in [9] and in test [10] was “inactive” each time. In test [11], the compound was called inactive. Moreover, the max activation in [13] was 0.49%.
